Results as given in the supplement of paper PMC12067093, “Discovery and optimisation of a covalent ligand for TRIM25 and its application to targeted protein ubiquitination” (Chemical Science, 2025).
Of roughly 21,000 targets only a part is listed; those with the largest changes were picked by preference.

Compound: Cc1cc(ccc1-c1ccccc1)C(=O)N1CCCN(CC1)C(=O)CCl [compound 10]
Test: probe-labelled cysteine peptide fold change vs DMSO (competition) (log2 fold change); higher = less target engagement (more negative = stronger competition)
Details: THP-1, incubation time: 4 h
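Further: competitive profiling in live THP-1 cells: cysteine peptides tagged with an iodoacetamide desthiobiotin (IA-DTB) probe, intensity after compound treatment relative to DMSO-treated cells.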

Sequence of UniProt O15287 (O15287 whole entry, looked up): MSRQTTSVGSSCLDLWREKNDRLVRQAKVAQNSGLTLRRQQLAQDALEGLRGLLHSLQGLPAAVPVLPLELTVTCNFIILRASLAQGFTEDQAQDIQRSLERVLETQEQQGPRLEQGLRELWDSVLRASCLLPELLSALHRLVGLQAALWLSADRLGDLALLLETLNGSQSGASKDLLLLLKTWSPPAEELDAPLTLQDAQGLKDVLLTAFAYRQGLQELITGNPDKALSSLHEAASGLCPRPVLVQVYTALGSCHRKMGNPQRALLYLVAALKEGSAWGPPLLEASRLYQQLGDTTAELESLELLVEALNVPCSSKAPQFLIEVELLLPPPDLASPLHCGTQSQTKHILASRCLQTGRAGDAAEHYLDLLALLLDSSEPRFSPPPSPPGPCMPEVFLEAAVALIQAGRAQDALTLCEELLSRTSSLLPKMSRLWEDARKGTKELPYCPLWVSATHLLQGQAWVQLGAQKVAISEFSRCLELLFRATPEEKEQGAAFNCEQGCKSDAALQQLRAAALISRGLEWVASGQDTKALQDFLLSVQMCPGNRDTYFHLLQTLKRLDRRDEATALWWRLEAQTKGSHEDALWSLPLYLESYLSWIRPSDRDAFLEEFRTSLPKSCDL
Sequence of UniProt Q96EK7 (Q96EK7 whole entry, looked up): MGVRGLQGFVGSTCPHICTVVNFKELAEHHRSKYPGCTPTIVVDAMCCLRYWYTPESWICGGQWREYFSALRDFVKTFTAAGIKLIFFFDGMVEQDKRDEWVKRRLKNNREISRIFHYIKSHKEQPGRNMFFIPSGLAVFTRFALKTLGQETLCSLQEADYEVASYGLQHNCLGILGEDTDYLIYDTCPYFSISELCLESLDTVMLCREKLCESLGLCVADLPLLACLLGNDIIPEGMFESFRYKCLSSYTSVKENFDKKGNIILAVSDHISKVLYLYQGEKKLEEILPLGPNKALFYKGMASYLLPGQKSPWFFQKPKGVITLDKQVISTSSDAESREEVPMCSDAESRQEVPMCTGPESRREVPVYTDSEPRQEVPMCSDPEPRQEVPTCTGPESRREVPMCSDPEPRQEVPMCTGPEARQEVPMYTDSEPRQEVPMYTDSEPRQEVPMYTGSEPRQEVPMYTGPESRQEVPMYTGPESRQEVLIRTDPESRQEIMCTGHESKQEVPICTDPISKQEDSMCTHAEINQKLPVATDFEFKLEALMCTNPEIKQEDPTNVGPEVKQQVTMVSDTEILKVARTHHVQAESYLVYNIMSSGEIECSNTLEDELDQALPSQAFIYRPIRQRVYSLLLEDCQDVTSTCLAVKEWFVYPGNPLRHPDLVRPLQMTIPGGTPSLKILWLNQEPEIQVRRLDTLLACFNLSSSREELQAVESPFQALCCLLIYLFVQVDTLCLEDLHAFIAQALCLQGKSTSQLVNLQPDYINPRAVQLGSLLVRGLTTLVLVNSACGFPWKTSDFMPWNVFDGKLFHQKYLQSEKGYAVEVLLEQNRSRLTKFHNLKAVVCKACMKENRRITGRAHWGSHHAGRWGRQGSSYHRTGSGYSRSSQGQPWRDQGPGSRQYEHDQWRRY
Sequence of UniProt Q5RKV6 (Q5RKV6 whole entry, looked up): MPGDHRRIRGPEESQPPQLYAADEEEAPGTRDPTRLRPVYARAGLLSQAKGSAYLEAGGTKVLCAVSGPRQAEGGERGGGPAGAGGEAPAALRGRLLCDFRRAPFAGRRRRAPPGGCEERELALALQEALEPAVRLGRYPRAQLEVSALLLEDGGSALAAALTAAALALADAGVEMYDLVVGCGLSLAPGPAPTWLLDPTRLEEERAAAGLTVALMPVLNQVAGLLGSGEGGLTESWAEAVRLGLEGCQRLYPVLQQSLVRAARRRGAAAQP
Sequence of UniProt Q5VTE0 (Q5VTE0 whole entry, looked up): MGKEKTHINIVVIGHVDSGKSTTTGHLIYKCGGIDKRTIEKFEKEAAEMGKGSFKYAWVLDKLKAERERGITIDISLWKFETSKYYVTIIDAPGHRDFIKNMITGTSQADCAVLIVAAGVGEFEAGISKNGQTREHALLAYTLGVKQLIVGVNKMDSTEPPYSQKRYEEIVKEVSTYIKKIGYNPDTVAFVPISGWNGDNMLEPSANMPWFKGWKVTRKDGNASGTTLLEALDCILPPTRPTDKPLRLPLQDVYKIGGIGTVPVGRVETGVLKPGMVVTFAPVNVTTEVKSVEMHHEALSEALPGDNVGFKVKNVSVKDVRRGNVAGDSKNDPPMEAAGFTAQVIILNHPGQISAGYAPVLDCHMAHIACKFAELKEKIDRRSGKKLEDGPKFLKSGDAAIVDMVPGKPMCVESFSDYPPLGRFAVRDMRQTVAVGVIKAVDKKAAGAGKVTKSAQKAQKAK
Sequence of UniProt Q15910 (Q15910 whole entry, looked up): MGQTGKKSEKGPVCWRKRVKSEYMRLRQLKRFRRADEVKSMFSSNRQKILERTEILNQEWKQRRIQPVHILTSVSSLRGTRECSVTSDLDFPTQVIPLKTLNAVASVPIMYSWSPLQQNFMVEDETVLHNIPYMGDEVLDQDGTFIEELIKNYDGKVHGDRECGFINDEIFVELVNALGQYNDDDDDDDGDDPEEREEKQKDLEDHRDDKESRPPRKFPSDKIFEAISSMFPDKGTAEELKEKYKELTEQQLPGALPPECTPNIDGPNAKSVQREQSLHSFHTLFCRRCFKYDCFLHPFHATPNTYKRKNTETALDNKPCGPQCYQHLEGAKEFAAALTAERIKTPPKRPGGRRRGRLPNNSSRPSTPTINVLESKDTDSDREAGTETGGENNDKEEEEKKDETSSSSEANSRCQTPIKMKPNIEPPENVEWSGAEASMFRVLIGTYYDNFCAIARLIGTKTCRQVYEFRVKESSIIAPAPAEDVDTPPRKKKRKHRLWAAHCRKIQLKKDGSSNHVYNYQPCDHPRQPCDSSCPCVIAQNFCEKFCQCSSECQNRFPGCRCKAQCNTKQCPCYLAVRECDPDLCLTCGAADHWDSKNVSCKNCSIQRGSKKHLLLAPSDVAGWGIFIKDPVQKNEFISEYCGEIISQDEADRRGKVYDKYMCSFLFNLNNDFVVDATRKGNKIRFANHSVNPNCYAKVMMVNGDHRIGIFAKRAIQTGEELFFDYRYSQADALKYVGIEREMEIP
Sequence of UniProt Q15029 (Q15029 whole entry, looked up): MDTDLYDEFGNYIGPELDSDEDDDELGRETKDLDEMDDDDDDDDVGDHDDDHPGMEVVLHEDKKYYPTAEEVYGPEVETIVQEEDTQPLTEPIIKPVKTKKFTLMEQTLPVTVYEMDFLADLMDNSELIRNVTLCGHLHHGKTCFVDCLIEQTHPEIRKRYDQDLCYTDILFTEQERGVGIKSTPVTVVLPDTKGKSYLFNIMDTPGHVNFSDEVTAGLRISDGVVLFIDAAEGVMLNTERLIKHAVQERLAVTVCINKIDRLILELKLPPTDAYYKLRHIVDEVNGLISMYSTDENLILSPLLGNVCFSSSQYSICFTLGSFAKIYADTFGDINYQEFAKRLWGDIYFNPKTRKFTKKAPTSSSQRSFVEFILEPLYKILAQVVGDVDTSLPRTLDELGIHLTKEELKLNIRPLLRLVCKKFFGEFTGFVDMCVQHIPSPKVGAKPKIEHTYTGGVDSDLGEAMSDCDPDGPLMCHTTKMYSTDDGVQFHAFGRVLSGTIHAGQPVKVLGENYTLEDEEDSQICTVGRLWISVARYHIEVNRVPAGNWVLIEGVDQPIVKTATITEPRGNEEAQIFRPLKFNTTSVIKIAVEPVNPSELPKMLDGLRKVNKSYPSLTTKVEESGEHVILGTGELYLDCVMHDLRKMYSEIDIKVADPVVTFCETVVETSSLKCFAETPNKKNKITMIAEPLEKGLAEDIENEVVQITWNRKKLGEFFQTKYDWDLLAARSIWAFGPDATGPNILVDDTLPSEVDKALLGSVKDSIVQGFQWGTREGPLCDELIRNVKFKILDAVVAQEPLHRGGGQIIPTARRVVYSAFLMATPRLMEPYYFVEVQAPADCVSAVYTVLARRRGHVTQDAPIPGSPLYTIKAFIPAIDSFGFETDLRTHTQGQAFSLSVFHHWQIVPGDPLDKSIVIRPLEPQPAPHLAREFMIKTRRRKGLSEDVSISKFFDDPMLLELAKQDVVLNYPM
Sequence of UniProt Q96E09 (Q96E09 whole entry): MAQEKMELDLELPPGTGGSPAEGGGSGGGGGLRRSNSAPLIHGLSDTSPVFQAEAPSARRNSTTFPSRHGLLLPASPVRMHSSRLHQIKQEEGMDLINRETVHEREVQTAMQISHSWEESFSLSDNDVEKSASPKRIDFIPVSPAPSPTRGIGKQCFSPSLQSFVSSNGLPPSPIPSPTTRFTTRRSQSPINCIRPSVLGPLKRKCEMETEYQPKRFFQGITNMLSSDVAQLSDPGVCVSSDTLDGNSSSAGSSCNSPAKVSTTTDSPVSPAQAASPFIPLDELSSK
Sequence of UniProt P10109 (P10109 whole entry, looked up): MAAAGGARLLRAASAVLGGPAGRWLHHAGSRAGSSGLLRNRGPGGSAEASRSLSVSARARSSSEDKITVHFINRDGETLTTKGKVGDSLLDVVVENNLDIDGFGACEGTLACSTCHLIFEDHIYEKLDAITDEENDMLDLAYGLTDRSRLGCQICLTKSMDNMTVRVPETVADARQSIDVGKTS
Sequence of UniProt Q17RN3 (Q17RN3 whole entry, looked up): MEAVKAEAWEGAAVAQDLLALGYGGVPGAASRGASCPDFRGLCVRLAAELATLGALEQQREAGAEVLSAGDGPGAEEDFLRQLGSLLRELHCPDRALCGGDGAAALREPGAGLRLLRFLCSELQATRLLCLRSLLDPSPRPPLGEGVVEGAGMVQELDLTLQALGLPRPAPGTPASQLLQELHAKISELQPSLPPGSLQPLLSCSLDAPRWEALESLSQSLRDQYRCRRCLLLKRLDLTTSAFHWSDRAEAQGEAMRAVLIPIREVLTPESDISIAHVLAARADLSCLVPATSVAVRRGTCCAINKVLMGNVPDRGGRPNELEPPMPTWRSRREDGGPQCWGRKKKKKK

Target	probe-labelled cysteine peptide fold change (10 µM)	probe-labelled cysteine peptide fold change (50 µM)
ELP4_Q96EB1_361_LNNLICDESDVK (UniProt Q96EB1)	-0.0288	0.12
DTX3L_Q8TDB6_219_DSCISPSEPETK (UniProt Q8TDB6)	-0.446	-0.672
FBXO22_Q8NEZ5_7_MEPVGCCGECR (UniProt Q8NEZ5)	-0.235	1.31
FAM118A_Q9NWS6_113_TGDAKPSFFQDCLMEVFDDLEQHIR (UniProt Q9NWS6)	0.174	-0.519
EEF1A1_P68104_234_DGNASGTTLLEALDCILPPTRPTDKPLRLPLQDVYK (UniProt P68104)	-0.124	-0.435
EFTUD2_Q15029_144+148_TCFVDCLIEQTHPEIR (UniProt Q15029)	-0.176	-0.0405
ERCC3_P19447_342_SGVIVLPCGAGK (UniProt P19447)	-0.235	-1.63
FDX1_P10109_152+155_LGCQICLTK (UniProt P10109)	-0.319	-0.896
EEF1A1P5_Q5VTE0_363+370_GNVAGDSKNDPPMEAAGFTAQVIILNHPGQISAGYAPVLDCHMAHIACK (UniProt Q5VTE0)	-0.198	-1.24
EPRS_P07814_92+105_LSSCDSFTSTINELNHCLSLR (UniProt P07814)	0.0532	-0.00186
EXOSC1_Q9Y3B2_73_ETESQLLPDVGAIVTCK (UniProt Q9Y3B2)	-0.0568	0.13
EEF1A1_P68104_31_CGGIDKR<|>EEF1A2_Q5VTE0_31_CGGIDKR (UniProt Q5VTE0+P68104)	-1.04	-1.79
ELOVL5_Q9NYP7_61_NKQPFSCR (UniProt Q9NYP7)	-0.567	-1.94
ELP1_O95163_23_DIQGPGNPQCFSLR (UniProt O95163)	0.145	-0.213
FAM122A_Q96E09_193_SQSPINCIRPSVLGPLK (UniProt Q96E09)	-0.132	-0.161
EXOSC1_Q9Y3B2_40_HGYIFSSLAGCLMK (UniProt Q9Y3B2)	0.118	-0.0583
FAM126A_Q9BYI3_401_ETTGESCK (UniProt Q9BYI3)	-0.493	-1.16
EEF1A2_Q05639_411_SGDAAIVEMVPGKPMCVESFSQYPPLGR (UniProt Q05639)	-0.261	-0.239

Target	probe-labelled cysteine peptide fold change (10 µM)	probe-labelled cysteine peptide fold change (50 µM)
EXOSC6_Q5RKV6_248_LGLEGCQR (UniProt Q5RKV6)	-0.00681	0.0231
ERLEC1_Q96DZ1_126_IESYWTYEVCHGK (UniProt Q96DZ1)	0.192	0.0829
EPRS_P07814_660_NSKHEELMLGDPCLK (UniProt P07814)	-0.334	-1.37
FANCG_O15287_417_AQDALTLCEELLSR (UniProt O15287)	0.0123	0.0425
FAM98C_Q17RN3_340_REDGGPQCWGR (UniProt Q17RN3)	-0.342	-1.05
FDFT1_P37268_6_CLGHPEEFYNLVR (UniProt P37268)	-0.238	-0.749
DSTN_P60981_163_LGGSLIVAFEGCPV (UniProt P60981)	-0.192	-0.173
ETHE1_O95571_170_TDFQQGCAK (UniProt O95571)	-0.118	-1.3
FAM120B_Q96EK7_547_LEALMCTNPEIK (UniProt Q96EK7)	-0.253	0.187
EEFSEC_P57772_442_LDADIHTNTCR (UniProt P57772)	-0.204	-1.14
DSTN_P60981_12_ASGVQVADEVCR (UniProt P60981)	0.0942	0.212
DPH5_Q9H2P9_120_VIHNASIMNAVGCCGLQLYK (UniProt Q9H2P9)	0.0911	0.264
EZH2_Q15910_324_NTETALDNKPCGPQCYQHLEGAK (UniProt Q15910)	0.251	-0.196
EHMT1_Q9H9B1_1111_LLPEFNMAEPPLIFECNHACSCWR (UniProt Q9H9B1)	0.0188	-0.282
EIF3CL_B5ME19_572_TCAILCHIYHHALHSR<|>EIF3C_Q99613_571_TCAILCHIYHHALHSR (UniProt Q99613+B5ME19)	0.0697	-0.279
FAM102B_Q5T8I3_254_RNTSVGSTSTGVESILEPCDEIEQK (UniProt Q5T8I3)	-0.237	0.149
FAM120A_Q9NZB2_919_VAAASGHCGAFSGSDSSR (UniProt Q9NZB2)	-0.383	-0.344
FCHSD2_O94868_200_SECNSK (UniProt O94868)	-0.126	-0.158
